Laboratory results as given in PubChem BioAssay (NCATS).
Records with an inconclusive call do not appear. Active and inactive are the calls of the source. Calls come from the whole dose curve; as a rule, active = well fitted curve in the direction sought with a large enough effect; inconclusive = small, poorly fitted or top-dose-only effect, or another doubt; inactive = no such curve, though single readings can be large or run the other way.

experiment: Cytometric Cell-Based qHTS for Inhibitors of the mTORC1 Signaling Pathway in MEF (Tsc2-/-, p53-/-) Cells (AID 2660); details: mTORC1 pathway cytometry; series mostly up to 38.3 µM; activity change, negative = inhibition: at the top concentration;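 for activity change, negative = inhibition: Tsc2 and p53 null MEFs carrying empty vector with compound for 24 h; percent of cells above a phospho-rpS6 to PI ratio cutoff in each well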
Description: NIH Molecular Libraries Probe Production Centers Network [MLPCN]
NIH Chemical Genomics Center [NCGC]
Assay Submitter (PI): Blenis, John; Hoffman, Greg; Harvard University
NCGC Assay Overview: The mammalian target of rapamycin (mTOR) is an intracellular serine/threonine kinase Aberrant regulation of mTOR signaling plays a causative role in a number of human diseases, including cancer, benign tumors such as lymphangioleiomyomatosis (LAM) and Tuberous Sclerosis Complex (TSC), and metabolic diseases such as diabetes and obesity. This project aims to identify inhibitors of ribosomal protein S6 (rpS6) phosphorylation. The phosphorylation of rpS6 is a key event downstream of mTOR activation. The assay uses a phospho-specific antibody of phospho-rpS6 to detect inhibitors of mTOR activation. Mutations in the Tsc1 and Tsc2 genes are the underlying genetic lesions responsible for TSC, causing constitutive activation of the mTORC1 pathway and leading to profound effects on cell metabolism. Aberrant metabolism in cancer has recently received significant attention as a target to develop therapeutic agents in the treatment of cancer.1 As Tsc2-/- cells have lost the ability to respond to energy and growth factor deprivation, these cells are unable to properly down regulate cellular biosynthetic processes in response to metabolic stress, and are thus extremely sensitive to glucose deprivation-induced death.2 A central goal of this project is to explore the unique cell survival and metabolic properties of cells with Tsc1 or Tsc2 by screening for compounds that selectively target the Tsc2-/- MEFs by screening both Tsc2-/- and WT MEF cell lines. We hope to better understand these aspects of TSC physiology in order to exploit them for therapeutic benefit.
NCGC Acumen Assay Protocol Summary:
For quantitative high throughput analysis of mTORC1 signaling, we developed a cell-based assay for immuno-fluorescence based detection of rpS6 phosphorylation on the Acumen Explorer that will be used a platform for the primary small molecule screen. Mouse embryonic fibroblasts (MEFs) are cultured in 1536-well plates using DMEM + 10% FBS. Twenty-four hrs after plating, test compounds (solubilized in DMSO) are delivered and incubated with the cells for 24 hrs at 37 degree Celsius. Following the incubation, media with compound is aspirated and the cells are fixed in 4% paraformaldehyde (PFA) containing PBS + 0.2% TX-100. Next, PFA is aspirated, cells are washed two times with PBS plus 0.2% TX-100 and the cells are blocked for 1 hr at room temperature (blocking buffer: LiCOR Blocking Buffer plus 0.2% TX-100). This is followed by aspiration and staining with Alexa-488 conjugated-phospho-rpS6 Ser235/236 antibody for 2 hours at room temperature (Cell Signaling Technology # 4803, 1:50 dilution in blocking buffer). Cells are washed two times with PBS plus 0.2% TX-100, and stained with 10 uM propidium iodide (PI) for 20-25 minutes for cell number measurement (1:500 dilution of Hoescht staining is also added for IN Cell imaging). The plates are scanned on the Acumen Explorer laser scanning instrument (TTP Labtech) using the 488nm laser for simultaneous excitation of the Alexa-488 and PI. The fluorescence emission from the Alexa-488 conjugated rpS6 phospho-235/236 antibody staining is selected using a […] band pass filter. Fluorescence emission from the PI stain is selected using a 575-640 nm band pass filter. The normalized phospho-S6 staining is calculated as the ratio of the integrated Alexa 488 intensity divided by the integrated PI intensity for the single concentration rapamycin control (7.5 nM) and DMSO columns. […] Inhibition of the pathway is defined based on the normalized phospho-S6 intensity in rapamycin treated cells. […]
Potency is the fitted concentration of half-maximal effect.

| SMILES | activity change, negative = inhibition | Potency |
| --- | --- | --- |
| Oc1ccc2c3c1O[C@H]1c4[nH]c5c(c4C[C@@]4(O)[C@@H](C2)N(CC2CC2)CC[C@]314)C[C@@]1(O)[C@H]2Cc3ccc(O)c4c3[C@@]1(CCN2CC1CC1)[C@H]5O4 | 1.72% (inactive) |  |
| C[N+]1(C)C2CCC1CC(OC(=O)C(CO)c1ccccc1)C2 (stereo not given) |  | inactive |
| CC(Cc1ccc(O)cc1)NCC(O)c1cc(O)cc(O)c1 (stereo not given) | 7.28% (inactive) |  |
| NC1CCc2cc(O)c(O)cc2C1 (stereo not given) | 2.55% (inactive) |  |
| CNCCc1c[nH]c2ccc(O)cc12 | -17.4% (inactive) |  |
| CS(=N)(=O)CC[C@H](N)C(=O)O (stereo not given in full) | -1.25% (inactive) |  |
| CC[C@@H](C(N)=O)N1CCCC1=O | -3% (inactive) |  |
| c1ccc(CCCN2CCN(CCOC(c3ccccc3)c3ccccc3)CC2)cc1 | -28.3% (inactive) |  |
| Clc1cnc(Oc2ccc(Oc3ncc(Cl)cc3Cl)cc2)c(Cl)c1 | 1.03% (inactive) |  |
| O=C(O)[C@@H]1CCN1 | -4.71% (inactive) |  |
| CCCN1CCC[C@H](c2cccc(O)c2)C1 | 5.35% (inactive) |  |
| CC[C@@]1(O)C(=O)OCc2c1cc1n(c2=O)Cc2cc3ccccc3nc2-1 | -22% (inactive) |  |
| O=C(N[C@H]1CN2CCC1CC2)c1ccc(Cl)cc1 | 8.63% (inactive) |  |
| NCCc1c[nH]c2ccc(O)cc12 | 1.13% (inactive) |  |
| O=C(O)CC[N+](=O)[O-] | -0.569% (inactive) |  |
| NC1CC1c1ccccc1 (stereo not given) | 7.44% (inactive) |  |
| C=CCN1CC[C@]23CCCCC2[C@H]1Cc1ccc(O)cc13 (stereo not given in full) | -1.15% (inactive) |  |
| CC1=NN=C(c2ccc(N)cc2)c2cc3c(cc2C1)OCO3 | 1.49% (inactive) |  |
| CCCN(CCC)C1CCc2ccc(O)cc2C1 (stereo not given) | -2.46% (inactive) |  |
| c1ccc2sc(C3(N4CCCCC4)CCCCC3)cc2c1 | 2.71% (inactive) |  |

| SMILES | activity change, negative = inhibition | Potency |
| --- | --- | --- |
| CN1C2CCC1CC(OC(=O)c1cc(Cl)cc(Cl)c1)C2 (stereo not given) | 2.57% (inactive) |  |
| CN[C@@H]1C[C@@H](c2ccc(Cl)c(Cl)c2)c2ccccc21 |  | 18.5 µM (active) |
| C[C@@H]1O[C@H](C[N+](C)(C)C)C[C@H]1O | -0.942% (inactive) |  |
| CC(=O)[C@H]1CCC2C3CC[C@H]4C[C@H](O)CC[C@]4(C)C3CC[C@@]21C (stereo not given in full) | -6.73% (inactive) |  |
| CCCN(CCC)[C@@H]1CCc2ccc(O)cc2C1 | 8.61% (inactive) |  |
| CCCCc1ccc(C(=O)O)nc1 | -0.819% (inactive) |  |
| C#CCOC(=O)C1=CCCN(C)C1 | -0.307% (inactive) |  |
| C[C@]12N[C@H](Cc3ccccc31)c1ccccc12 | 4.62% (inactive) |  |
| NC(CCP(=O)(O)O)C(=O)O (stereo not given) | 10.5% (inactive) |  |
| CNCCc1ccc(O)c(O)c1 | 3.74% (inactive) |  |
| NC(CP(=O)(O)O)C(=O)O (stereo not given) | 3.79% (inactive) |  |
| COC(=O)[C@@H](N)CCCN=C(N)N[N+](=O)[O-] | -1.73% (inactive) |  |
| NC(N)=NOCCC(N)C(=O)O (stereo not given) | -0.0091% (inactive) |  |
| NC(=NCCC[C@H](N)C(=O)O)N[N+](=O)[O-] | 5.74% (inactive) |  |
| O=C(Cc1ccc(Cl)c(Cl)c1)N1CCCCC1CN1CCCC1 (stereo not given) | -0.213% (inactive) |  |
| O=C1CCCN1CC#CCN1CCCC1 | -1.43% (inactive) |  |
| CCCN1CCO[C@@H]2c3cc(O)ccc3OC[C@H]21 |  | inactive |
| NCc1cc(=O)[nH]o1 | 3.2% (inactive) |  |
| CC(=O)NCCc1c[nH]c2ccccc12 | 4.8% (inactive) |  |
| C[C@@H](N)Cc1cnc[nH]1 | 1.28% (inactive) |  |
